# Several values for one entry are separate records, joined by “and”; a condition that tells them apart may be missing. Equal values may be shown once. Inconclusive results are not listed. Where a call stands in place of a potency, no number is given. Activity calls are given as the source filed them. Unless noted, the call rests on the fitted dose curve; in most records, active means well fitted curve in the direction sought with a large enough effect; inconclusive means small, poorly fitted or top-dose-only effect, or another doubt; inactive means no such curve, though single readings can be large; an effect the other way counts as inactive or inconclusive.
# What was measured:
# [1] = qHTS Assay for Lipid Storage Modulators (AID 1519; calls by dose curve); settings: Drosophila S3 cells, BODIPY lipid droplet/cell ratio, laser cytometry, cells loaded with oleic acid
# Procedure, shortened: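 Cells seeded at 5,000 per well were treated with compounds over a concentration series and loaded with oleic acid (400 uM, as added). Lipid droplet fluorescence (488 nm excitation, 500-530 nm channel) was read by laser-scanning cytometry and normalized to 20 uM Triacsin C.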
# [2] = biological target: Alpha-galactosidase A (Homo sapiens) (UniProt P06280); assay: Counterscreen for Glucocerebrosidase Inhibitors: qHTS Assay for Human alpha-Galactosidase at pH 4.5 (AID 992); settings: purified enzyme, fluorogenic substrate; series mostly up to 76.9 µM
# Procedure, shortened: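 Each compound is preincubated briefly with 2 nM enzyme before substrate addition (80 uM); plates then sit 20 min at ambient temperature, are quenched with 1M NaOH/1M glycine, and read fluorometrically.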
# [3] = biological target: alpha-glucosidase (Oryza sativa, rice) (UniProt Q653V4); assay: Counterscreen for Glucocerebrosidase Inhibitors: qHTS Assay for Rice alpha-Glucosidase at pH 5.0 (AID 997); settings: rice alpha-glucosidase enzyme activity; series mostly up to 76.9 µM
# Procedure, shortened: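 Endpoint fluorogenic assay at pH 5.0: compounds (0.7 nM to 77 uM) titrated against 4 nM rice enzyme and 400 uM 4-MU-alpha-glucoside for 20 min at room temperature; NaOH/glycine stop, read ex 365/em 440 nm, Hill-fitted AC50.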
# [4] = biological target: Alpha-galactosidase (Coffea arabica) (UniProt Q42656); assay: Counterscreen for Glucocerebrosidase Inhibitors: qHTS Assay for Coffee Bean alpha-Galactosidase at pH 5.9 (AID 998); settings: coffee bean alpha-galactosidase enzyme assay; series mostly up to 76.9 µM
# Procedure, shortened: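 In 50 mM citric acid pH 5.9 with 0.005% Tween-20, coffee bean enzyme hydrolyses 80 uM 4-MU alpha-D-galactopyranoside over 20 min at RT. Activity is normalized to controls; AC50 comes from Hill-modelled concentration-response data.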
# [5] = Validation of Assay for Modulators of Lamin A Splicing (AID 1459; active means well fitted curve in the direction sought with a large enough effect in the signal ratio; the % refers to the signal ratio;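 further: cells exposed to compound for two days before reading; ratio rise marks activators and ratio drop marks inhibitors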); settings: Lamin A splicing dual RFP/GFP fluorescence reporter; series mostly up to 9.22 µM
# Procedure, shortened: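 Readout: ratio of GFP (500-530 nm) to RFP (575-640 nm) total object intensity by 488 nm laser-scanning cytometry after 48 hrs. Cells were HeLa S3 clones carrying lamin A-EGFP minigene plus DsRed2 viability reporter; vehicle 0.5% DMSO final.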
# [6] = biological target: DNA repair nuclease/redox regulator APEX1 (Homo sapiens) (UniProt P27695); assay: qHTS Validation Assay for Inhibitors of the Human Apurinic/apyrimidinic Endonuclease 1 (APE1) (AID 1705;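 further: TAMRA fluorescence gain over two minutes as APE1 cuts a quenched THF abasic duplex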); settings: purified APE1 endonuclease activity, fluorescence, titration; series mostly up to 57.1 µM
# Procedure, shortened: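 Read-out: TAMRA fluorescence (525 nm ex, 598 nm em) from cleavage of a quenched THF abasic-site duplex, 50 nM final; activity taken as intensity change between third and first of three reads 60 s apart.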
# [7] = Counterscreen for APE1 Inhibitors: Fluorescent Dye Displacement Validation Assay (AID 1707); settings: fluorescent dye displacement from DNA; series mostly up to 57.1 µM
# Procedure, shortened: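 Loss of Thiazole Orange fluorescence marks promiscuous DNA binders. The dye (250 nM) is mixed with 50 nM abasic-site dsDNA in pH7.5 Tris buffer containing MgCl2, then compounds are added and emission is read once.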
# [8] = biological target: Endonuclease 4 (Escherichia coli (strain K12)) (UniProt P0A6C1); assay: Counterscreen for APE1 Inhibitors: qHTS Validation Assay for Inhibitors of Endonuclease IV (AID 1708); settings: E. coli endonuclease IV, DNA cleavage fluorescence; series mostly up to 57.1 µM
# Procedure, shortened: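 Enzyme (2 nM) + compound, 15 min RT; add 50 nM TAMRA/BHQ-2 THF-site dsDNA; kinetic read ex525/em598, 3 reads/60 s; activity = read 3 − read 1. Buffer Tris pH 7.5, 50 mM NaCl, 2 mM MgCl2, DTT, Tween-20.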
# [9] = qHTS for differential inhibitors of proliferation of Plasmodium falciparum line 7G8 (AID 1815); settings: Plasmodium falciparum 7G8 proliferation inhibition; series mostly up to 28.7 µM;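 further: parasite growth measured after three days of incubation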; further: potency means the concentration at half of the fitted maximal effect
# [10] = qHTS for differential inhibitors of proliferation of Plasmodium falciparum line 3D7 (AID 1876); further: potency means the concentration at half of the fitted maximal effect; settings: P. falciparum 3D7 proliferation inhibition; series mostly up to 28.7 µM
# [11] = qHTS for differential inhibitors of proliferation of Plasmodium falciparum line Dd2 (AID 1882); settings: Potency: Plasmodium falciparum Dd2 proliferation inhibition; series mostly up to 28.7 µM; further: nearly all actives have a fitted effect of over 65% in size; further: potency means the concentration at half of the fitted maximal effect
# Procedure, shortened: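 SYBR Green DNA fluorescence (ex 485, em 535 nm) after overnight lysis quantifies parasite growth; compound exposure lasted 72 h at 37 C on infected red cells at 2.5% hematocrit, 0.3% parasitemia (final). Artemisinin 0.29 uM and vehicle wells define normalization.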
# [12] = qHTS for differential inhibitors of proliferation of Plasmodium falciparum line GB4 (AID 1816); settings: Potency: Plasmodium falciparum GB4 proliferation inhibition; series mostly up to 28.7 µM;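 further: parasite growth measured after 72 h incubation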; further: potency means the concentration at half of the fitted maximal effect
# [13] = qHTS for differential inhibitors of proliferation of Plasmodium falciparum line D10 (AID 1877); settings: series mostly up to 28.7 µM;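 further: parasites grown with compound for 72 h before DNA staining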; further: potency means the concentration at half of the fitted maximal effect
# [14] = qHTS for differential inhibitors of proliferation of Plasmodium falciparum line W2 (AID 1883); settings: Potency: Plasmodium falciparum W2 proliferation inhibition; series mostly up to 28.7 µM;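 further: parasites grown with compound for 72 h before lysis and staining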; further: potency means the concentration at half of the fitted maximal effect
# [15] = Cell Viability - LYMP2-018 (AID 985); settings: LYMP2-018 lymphoblastoid cells, viability (qHTS); series mostly up to 92.2 µM; further: nearly all actives have a fitted effect of over 50% in size; further: potency means the concentration at half of the fitted maximal effect
# Procedure, shortened: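 Viability read as CellTiter-Glo luminescence (cellular ATP) after 24 hr compound exposure at 37 C of 2500 LYMP2-018 lymphoblastoid cells/well, pre-plated 5 hr. Hill-equation modelling gave AC50.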
# [16] = Cell Viability - LYMP2-020 (AID 986); settings: series mostly up to 92.2 µM; further: nearly all actives have a fitted effect of over 55% in size
# Procedure, shortened: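 Cytotoxicity in qHTS format: luminescent ATP readout from CellTiter-Glo after 24 h compound exposure at 37 C in complete medium. LYMP2-020 lymphoblastoid cells were seeded at 2500/well; concentration-response data fitted to the Hill equation for AC50.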
# [17] = Cell Viability - LYMP2-022 (AID 987); settings: LYMP2-022 lymphoblastoid cell viability; series mostly up to 92.2 µM; further: nearly all actives have a fitted effect of over 55% in size
# Procedure, shortened: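 Cytotoxicity read as decreased cellular ATP (CellTiter-Glo luminescence, 30 min room temperature) after 24 hours compound exposure of 2500 lymphoblastoid LYMP2-022 cells/well at 37 C. Concentration-response data fitted with standard Hill equation for AC50.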
# [18] = Cell Viability - LYMP2-026 (AID 989); settings: LYMP2-026 lymphoblastoid cell viability, qHTS; series mostly up to 92.2 µM; further: nearly all actives have a fitted effect of over 50% in size
# Procedure, shortened: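 Cytotoxicity read as ATP-dependent luminescence (CellTiter-Glo, 30 min room temperature) after 24 h compound treatment at 37 C. LYMP2-026 lymphoblastoid line seeded at 2500 cells/well; AC50 derived by standard Hill equation.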
# [19] = Cell Viability - LYMP1-002 - Assay at 24 hr (AID 993); settings: LYMP1-002 lymphoblastoid cells viability; series mostly up to 92.2 µM; further: potency means the concentration at half of the fitted maximal effect
# Procedure, shortened: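 qHTS cytotoxicity at 24 h: CellTiter-Glo ATP luminescence in lymphoblastoid line LYMP1-002 incubated with compound at 37 °C. Concentration-response modeled with the Hill equation for AC50; tetraoctylammonium bromide served as positive control.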
# [20] = Cell Viability - LYMP1-002 - Assay at 40 hr (AID 994); settings: LYMP1-002 lymphoblastoid cell viability; series mostly up to 92.2 µM; further: nearly all actives have a fitted effect of over 60% in size; further: potency means the concentration at half of the fitted maximal effect
# Procedure, shortened: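 Cytotoxicity was read as loss of cellular ATP (CellTiter-Glo luminescence) after 40 hr compound exposure at 37 C of 2500 LYMP1-002 lymphoblastoid cells per well. Concentration-response data were fitted with the standard Hill equation to give AC50.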
# [21] = measured here: cell count channel max response
# [22] = measured here: lipid channel max response
# Sequence of Alpha-galactosidase A (Homo sapiens) (P06280 whole entry, looked up): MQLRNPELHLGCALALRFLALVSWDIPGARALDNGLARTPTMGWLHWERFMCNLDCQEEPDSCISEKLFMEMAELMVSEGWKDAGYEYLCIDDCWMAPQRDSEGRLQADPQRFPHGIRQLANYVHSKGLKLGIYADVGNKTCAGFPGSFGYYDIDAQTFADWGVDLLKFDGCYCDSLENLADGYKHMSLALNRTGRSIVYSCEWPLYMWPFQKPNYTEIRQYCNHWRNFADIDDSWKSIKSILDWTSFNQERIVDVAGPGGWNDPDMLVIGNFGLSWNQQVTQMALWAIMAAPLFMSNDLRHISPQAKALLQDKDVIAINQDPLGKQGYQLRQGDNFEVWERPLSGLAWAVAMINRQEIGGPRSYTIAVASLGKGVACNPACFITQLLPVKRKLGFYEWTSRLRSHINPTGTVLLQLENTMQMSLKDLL
# Sequence of DNA repair nuclease/redox regulator APEX1 (Homo sapiens) (P27695 whole entry, looked up): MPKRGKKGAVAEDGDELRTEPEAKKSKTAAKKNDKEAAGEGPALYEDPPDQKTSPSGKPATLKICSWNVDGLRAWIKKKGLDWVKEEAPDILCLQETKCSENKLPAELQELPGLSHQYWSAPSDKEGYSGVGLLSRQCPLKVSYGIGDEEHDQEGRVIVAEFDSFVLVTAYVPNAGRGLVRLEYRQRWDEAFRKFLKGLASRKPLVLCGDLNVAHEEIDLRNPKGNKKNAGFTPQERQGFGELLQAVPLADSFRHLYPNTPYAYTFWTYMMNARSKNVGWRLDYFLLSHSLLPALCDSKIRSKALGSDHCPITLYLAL
# Sequence of Alpha-galactosidase (Coffea arabica) (Q42656 whole entry, looked up): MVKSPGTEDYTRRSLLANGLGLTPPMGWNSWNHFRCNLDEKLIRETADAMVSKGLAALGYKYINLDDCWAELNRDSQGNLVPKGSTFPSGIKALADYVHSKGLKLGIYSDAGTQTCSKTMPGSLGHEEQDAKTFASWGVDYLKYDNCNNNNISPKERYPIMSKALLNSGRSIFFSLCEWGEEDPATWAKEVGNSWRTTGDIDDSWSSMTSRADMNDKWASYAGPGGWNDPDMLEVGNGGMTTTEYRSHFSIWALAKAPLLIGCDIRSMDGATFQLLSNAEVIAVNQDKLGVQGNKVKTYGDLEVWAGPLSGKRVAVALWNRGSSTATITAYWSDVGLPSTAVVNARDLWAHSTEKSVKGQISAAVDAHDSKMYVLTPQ
compound,measurement,setting,value
CC(C)=CC1C(C(=O)OCc2cccc(Oc3ccccc3)c2)C1(C)C (stereo not drawn),"activity change, negative = inhibition",[1]; at 57.5 µM (top of the series),8.71% (inactive)
same,max response,[1]; [21],10.5%
same,max response,[1]; [22],23.2%
COc1ccccc1N1CCNCC1,outcome,[2],inactive
same,outcome,[3],inactive
same,outcome,[4],inactive
same,outcome,[5],inactive
same,"activity change, negative = inhibition",[1]; at 57.5 µM (top of the series),3.26% (inactive) and 0.382% (inactive)
same,max response,[1]; [21],10.9% and -13.3%
same,max response,[1]; [22],15.1% and -12.9%
same,outcome,[6],inactive
same,Potency,[7],inactive
same,outcome,[8],inactive
same,Potency,[9],inactive
same,Potency,[10],inactive
same,Potency,[11],inactive
CC(C)CC(N(C)C)C1(c2ccc(Cl)cc2)CCC1 (stereo not drawn),"activity change, negative = inhibition",[1]; at 57.5 µM (top of the series),0.545% (inactive)
same,max response,[1]; [21],5.29%
same,max response,[1]; [22],6.62%
Nc1ccncc1,outcome,[2],inactive
same,outcome,[3],inactive
same,outcome,[4],inactive
same,"activity change, negative = inhibition",[1]; at 57.5 µM (top of the series),-5.36% (inactive) and 3.03% (inactive)
same,max response,[1]; [21],-7.26% and -3.5%
same,max response,[1]; [22],-10.8% and 8.53%
same,outcome,[6],inactive
same,Potency,[7],inactive
same,outcome,[8],inactive
same,Potency,[9],inactive
same,Potency,[12],inactive
same,Potency,[10],inactive
same,Potency,[13],inactive
same,Potency,[11],inactive
same,Potency,[14],inactive
Cc1ccc(-c2nc3ccc(C)cn3c2CC(=O)N(C)C)cc1,"activity change, negative = inhibition",[1]; at 57.5 µM (top of the series),1.62% (inactive)
same,max response,[1]; [21],1.87%
same,max response,[1]; [22],4.31%
CCCN1CCC[C@@H]2Cc3[nH]ncc3C[C@H]21,outcome,[2],inactive
same,outcome,[3],inactive
same,outcome,[4],inactive
same,"activity change, negative = inhibition",[1]; at 25.7 µM (top of the series),-0.566% (inactive)
same,"activity change, negative = inhibition",[1]; at 57.5 µM (top of the series),-0.922% (inactive)
same,max response,[1]; [21],-11.1% and 10.4%
same,max response,[1]; [22],-11.8% and 9.61%
Fc1ccc(C(OCCN2CCN(CCCc3ccccc3)CC2)c2ccc(F)cc2)cc1,outcome,[2],inactive
same,outcome,[3],inactive
same,outcome,[4],inactive
same,"activity change, negative = inhibition",[1]; at 25.7 µM (top of the series),-2.3% (inactive)
same,max response,[1]; [21],-18.7%
same,max response,[1]; [22],-16.6%
same,outcome,[6],inactive
same,Potency,[7],inactive
same,Potency,[9],3.98 µM (active)
same,Potency,[12],3.98 µM (active)
same,Potency,[10],7.08 µM (active)
same,Potency,[13],12.6 µM (active)
same,Potency,[11],7.94 µM (active)
same,Potency,[14],2.82 µM (active)
COC[C@H]1OC(=O)c2coc3c2[C@@]1(C)C1=C(C3=O)C2CCC(=O)[C@@]2(C)C[C@H]1OC(C)=O (stereo partly drawn),outcome,[6],inactive
same,Potency,[7],inactive
same,Potency,[10],12.6 µM (active)
same,Potency,[13],inactive
same,Potency,[11],11.2 µM (active)
same,Potency,[14],11.2 µM (active)
CN1CCN(C2=Nc3cc(Cl)ccc3Nc3ccccc32)CC1,outcome,[4],inactive
same,"activity change, negative = inhibition",[1]; at 25.7 µM (top of the series),0.266% (inactive)
same,max response,[1]; [21],-21%
same,max response,[1]; [22],-18.6%
Oc1ccccc1-c1ccccc1,Potency,[15],inactive
same,Potency,[16],inactive
same,Potency,[17],inactive
same,outcome,[18],inactive
same,Potency,[19],inactive
same,Potency,[20],inactive
CC(=O)Oc1ccccc1C(=O)Nc1ncc([N+](=O)[O-])s1,Potency,[15],39.8 µM (active)
same,Potency,[19],39.8 µM (active)
same,Potency,[20],39.8 µM (active)
OCCOc1ccccc1,Potency,[15],inactive
same,Potency,[16],inactive
same,Potency,[17],inactive
same,outcome,[18],inactive
same,Potency,[19],inactive
same,Potency,[20],inactive

# — PubChem BioAssay (NCATS)
